Records with an inconclusive call do not appear. Where a call stands in place of a potency, no number is given. The source made the active and inactive calls. Calls come from the whole dose curve; as a rule, active = well fitted curve in the direction sought with a large enough effect; inconclusive = small, poorly fitted or top-dose-only effect, or another doubt; inactive = no such curve, though single readings can be large; an effect the other way counts as inactive or inconclusive.
Key:
[1] = target: Voltage-gated inwardly rectifying potassium channel KCNH2 (Homo sapiens) (UniProt Q12809); assay: qHTS Assay for Small Molecule Inhibitors of the Human hERG Channel Activity (AID 588834);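 note: lower thallium flux fluorescence means stronger hERG block; nearly all actives have a fitted effect of over 50% in size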; note: potency is the fitted concentration of half-maximal effect
Sequence of Voltage-gated inwardly rectifying potassium channel KCNH2 (Homo sapiens) (Q12809 whole entry, looked up): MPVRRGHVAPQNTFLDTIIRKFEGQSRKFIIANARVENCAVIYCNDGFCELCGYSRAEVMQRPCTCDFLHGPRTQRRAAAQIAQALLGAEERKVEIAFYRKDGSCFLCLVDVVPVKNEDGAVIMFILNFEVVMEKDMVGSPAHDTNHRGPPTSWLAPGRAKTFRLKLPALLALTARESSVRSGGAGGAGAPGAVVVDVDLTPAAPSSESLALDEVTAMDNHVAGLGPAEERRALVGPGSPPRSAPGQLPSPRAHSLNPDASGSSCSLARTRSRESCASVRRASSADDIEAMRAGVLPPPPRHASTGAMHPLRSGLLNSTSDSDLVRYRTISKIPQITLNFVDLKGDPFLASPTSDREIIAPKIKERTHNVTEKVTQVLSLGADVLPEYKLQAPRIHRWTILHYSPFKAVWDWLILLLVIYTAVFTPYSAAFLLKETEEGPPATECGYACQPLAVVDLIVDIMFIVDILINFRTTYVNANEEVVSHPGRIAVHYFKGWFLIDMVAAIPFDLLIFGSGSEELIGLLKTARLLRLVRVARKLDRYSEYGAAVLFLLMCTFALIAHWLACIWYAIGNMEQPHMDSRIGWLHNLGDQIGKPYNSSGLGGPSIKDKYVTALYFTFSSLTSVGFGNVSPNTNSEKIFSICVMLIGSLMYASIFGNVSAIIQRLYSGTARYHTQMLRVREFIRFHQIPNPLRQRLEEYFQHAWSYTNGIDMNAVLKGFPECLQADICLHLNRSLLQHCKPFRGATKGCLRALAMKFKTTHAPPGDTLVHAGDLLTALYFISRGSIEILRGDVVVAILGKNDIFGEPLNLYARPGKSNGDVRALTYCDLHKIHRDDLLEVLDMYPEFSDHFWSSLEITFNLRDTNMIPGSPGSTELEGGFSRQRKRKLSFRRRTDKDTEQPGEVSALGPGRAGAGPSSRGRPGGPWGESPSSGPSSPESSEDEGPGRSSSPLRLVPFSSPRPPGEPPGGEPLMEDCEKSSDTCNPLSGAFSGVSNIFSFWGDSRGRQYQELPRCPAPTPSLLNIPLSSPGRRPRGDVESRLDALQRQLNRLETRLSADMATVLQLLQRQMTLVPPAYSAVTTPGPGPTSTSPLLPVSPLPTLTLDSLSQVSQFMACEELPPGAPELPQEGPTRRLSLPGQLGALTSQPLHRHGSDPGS
Method in brief: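 Concentration-response qHTS measuring drop in thallium-sensitive dye signal. U2OS cells carrying BacMam hERG; compound exposure ~10 min, then stimulation buffer and 2 min read at 1 sec intervals.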

[2] = target: Glutaminase kidney isoform, mitochondrial (Homo sapiens) (UniProt O94925); assay: qHTS for Inhibitors of Glutaminase (GLS): LOPAC Validation (AID 624146); note: nearly all actives have a fitted effect of over 60% in size; note: potency is the fitted concentration of half-maximal effect
Sequence of Glutaminase kidney isoform, mitochondrial (Homo sapiens) (O94925 whole entry, looked up, canonical isoform): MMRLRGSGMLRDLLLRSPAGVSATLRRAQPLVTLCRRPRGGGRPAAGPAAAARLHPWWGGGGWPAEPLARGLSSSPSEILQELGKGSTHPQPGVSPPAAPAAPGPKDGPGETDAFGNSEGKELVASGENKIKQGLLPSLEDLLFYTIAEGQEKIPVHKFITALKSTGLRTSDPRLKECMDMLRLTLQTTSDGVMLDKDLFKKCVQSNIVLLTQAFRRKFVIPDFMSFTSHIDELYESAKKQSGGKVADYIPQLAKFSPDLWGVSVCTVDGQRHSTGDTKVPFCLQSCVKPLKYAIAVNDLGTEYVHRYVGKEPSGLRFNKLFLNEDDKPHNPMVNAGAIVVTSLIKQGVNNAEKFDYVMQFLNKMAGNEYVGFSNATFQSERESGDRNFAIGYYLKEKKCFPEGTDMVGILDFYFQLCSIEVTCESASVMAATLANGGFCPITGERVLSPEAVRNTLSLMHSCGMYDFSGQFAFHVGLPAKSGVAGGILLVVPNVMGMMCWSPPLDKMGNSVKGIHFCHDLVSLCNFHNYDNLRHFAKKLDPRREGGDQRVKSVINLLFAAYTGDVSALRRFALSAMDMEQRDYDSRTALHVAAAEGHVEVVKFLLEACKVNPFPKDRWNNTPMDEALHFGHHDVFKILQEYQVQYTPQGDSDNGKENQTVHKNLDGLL
Method in brief: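 hKGA in 45 mM KH2PO4 pH 8.2, 0.02% Tween-20 with pin-transferred compounds; 1 mM L-glutamine (stock) plus glutamate oxidase/HRP/Amplex Red coupling added. Fluorescence read initially and after 30 min at RT.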

[3] = qHTS of Trypanosoma Brucei Inhibitors: LOPAC Validation (AID 624147)
Method in brief: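 In this concentration-response screen, enzyme-free wells defined baseline while DMSO plates tracked drift. Each reaction combined TbPYK, substrate, compound and 130 uM ADP for 45 min at room temperature. Kinase-Glo Plus luminescence gave the signal.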

[4] = target: Glucagon-like peptide 1 receptor (Homo sapiens) (UniProt P43220); assay: qHTS of GLP-1 Receptor Agonists: LOPAC Validation (AID 624148);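 note: higher luminescence signal means agonism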
Sequence of Glucagon-like peptide 1 receptor (Homo sapiens) (P43220 whole entry, looked up): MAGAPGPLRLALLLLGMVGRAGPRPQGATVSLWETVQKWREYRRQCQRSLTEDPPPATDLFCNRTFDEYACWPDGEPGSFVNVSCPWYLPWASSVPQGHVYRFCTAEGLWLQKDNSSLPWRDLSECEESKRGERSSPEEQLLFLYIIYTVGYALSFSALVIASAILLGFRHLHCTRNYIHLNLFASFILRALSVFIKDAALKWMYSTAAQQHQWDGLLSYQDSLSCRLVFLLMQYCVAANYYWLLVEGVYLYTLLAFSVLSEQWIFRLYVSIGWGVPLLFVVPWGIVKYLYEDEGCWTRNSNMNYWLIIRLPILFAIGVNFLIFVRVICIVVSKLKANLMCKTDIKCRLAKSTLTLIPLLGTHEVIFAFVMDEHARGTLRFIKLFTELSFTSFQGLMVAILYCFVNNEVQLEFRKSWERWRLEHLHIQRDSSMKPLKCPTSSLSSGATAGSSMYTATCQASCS
Method in brief: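 HEK293 cells stably co-expressing a cAMP-responsive luciferase reporter and a hypersensitive GLP-1R were plated 12 h at 37 °C and exposed to compounds for 4-6 hr at 37 °C, 5% CO2. Luminescence was read 12 min after adding detection reagent.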

[5] = qHTS of Nrf2 Activators: LOPAC Validation (AID 624149)
Method in brief: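 Luminescence read-out of ARE-luciferase activation: AREc32_Fluc cells treated with compounds for 24 hr at 37 deg C, then lysed with Steady-Glo for 30 min at room temperature before reading.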

[6] = HTS Assay for Allosteric Antagonists of the Human D2 Dopamine Receptor: Hit Validation in HTRF (AID 624455);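 note: stable D1 dopamine receptor cell line scored for blocking the D1 response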
Method in brief: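 First, antagonism was screened by calcium flux in a force-coupled, inducible Hek293 Trex D2 line challenged with EC80 dopamine. Hits then went into an HTRF assay in cells stably expressing D1, testing inhibition of the D1 response.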

| Structure (SMILES) | Potency [1] | Potency [2] | Potency [3] | Potency [4] | Potency [5] | Potency [6] |
| --- | --- | --- | --- | --- | --- | --- |
| C=CCn1c(=O)c2c(nc(-c3ccc(S(=O)(=O)O)cc3)n2C)n(C)c1=O | inactive | inactive | inactive | inactive | inactive | inactive |
| CNc1ncnc2c1ncn2[C@H]1C[C@H](OP(=O)(O)O)[C@@H](COP(=O)(O)O)O1 | inactive | inactive | inactive | inactive |  | inactive |
| N[C@H](C(=O)O)[C@H](O)C(=O)O | inactive | inactive | inactive | inactive | inactive | inactive |
| Cn1c(=O)c2[nH]c(C3CCCC3)nc2n(C)c1=O | inactive | inactive | inactive | inactive | inactive | inactive |
| CCCCCCCCCC[Si](C)(C)CCC(=O)NC(Cc1ccc(C)cc1)c1ccccc1 (configuration not stated) | inactive | inactive | inactive | inactive | inactive | inactive |
| O=C(O)c1cc(=O)cc(C(=O)O)[nH]1 | inactive | inactive | inactive | inactive | inactive | inactive |
| O=C(O)CCC(=O)N1CCCC1C(=O)O (configuration not stated) | inactive | inactive | inactive | inactive | inactive | inactive |
| C=CCN1CCc2c(cc(O)c(O)c2Br)[C@@H](c2ccccc2)C1 | 7.08 µM (active) |  | inactive | inactive | inactive |  |
| O=C(O)Cc1c[nH]c2ccc(O)cc12 | inactive | 1.58 µM (active) |  | inactive | inactive | inactive |
| Oc1cc2c(cc1O)C(c1ccccc1)CNCC2 (configuration not stated) | 8.91 µM (active) | 0.631 µM (active) |  | inactive | inactive |  |
| Cn1c(=O)c2[nH]c(-c3ccc(S(=O)(=O)O)cc3)nc2n(C)c1=O | inactive |  | inactive | inactive | inactive |  |
| CC(=O)[C@H]1CCC2C3CC=C4C[C@@H](OS(=O)(=O)O)CC[C@]4(C)C3CC[C@@]21C (some centres not stated) | inactive | inactive | inactive | inactive |  | inactive |
| NC1(C(=O)O)CCc2cc(C(=O)O)ccc21 (configuration not stated) | inactive | inactive | inactive | inactive |  | inactive |
| COc1cc(C(O)C(=O)O)ccc1O (configuration not stated) | inactive | 2.82 µM (active) | inactive | inactive |  | inactive |
| C=CCN1CCc2c(cc(O)c(O)c2Cl)C(c2ccccc2)C1 (configuration not stated) | 7.94 µM (active) |  | inactive | inactive | inactive |  |

— PubChem BioAssay (NCATS)
